# According to the supplement of paper PMC10849652:
# About 7,900 targets were measured; listed, in parts, are those with a hit and a random draw of the rest. About 0.6% of all pairs of compound and target were hits. Values without a mark were called inactive.
# Assays:
# Assay in all cases: log2 fold change, soluble protein after heating vs DMSO (PISA); higher = thermal stabilisation; K562 cells, 10 uM, 30 min; active = over 0.2 and 3.5 SD of the protein, either way, in both replicates (recomputed)
# [1] = compound: CC1=C(C=C(C=C1)NC(=O)C2=CC(=CC=C2)C(C)(C)C#N)NC3=CC4=C(C=C3)N=CN(C4=O)C
# Method in brief: (§1)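 K562 cells at 2×10^6 cells/mL were treated with 10 μM compound for 30 min. Aliquots were heated for 3 min across 48°C-58°C, pooled, and extracted in PBS with 0.5% NP-40 at 4°C; soluble protein was the supernatant after 21,000xg for 90 min. Soluble protein was quantified by TMTpro 16plex LC-MS/MS with channel sums equalised, and reported as log2 fold change in thermal stability against DMSO controls, with values from duplicates.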
# [2] = compound: CC1=C(C=C(C=C1)NC(=O)C2=CC(=CC=C2)N(C)C)NC(=O)C3=CC=C(C=C3)O
# Method in brief: as §1
# [3] = compound: CC1=CC=C(C=C1)SC2=C3C=C(SC3=CN=C2)C(=O)N
# Method in brief: as §1
# [4] = compound: CC1=NC(=CC=C1)C2=C(N=C(N2)C(C)(C)C)C3=CC4=NC=CN=C4C=C3
# Method in brief: as §1
# Nexturastat A = compound: CCCCN(Cc1ccc(C(=O)NO)cc1)C(=O)Nc1ccccc1 [Nexturastat A]
# Method in brief: as §1
# vemurafenib = compound: CCCS(=O)(=O)Nc1ccc(F)c(C(=O)c2c[nH]c3ncc(-c4ccc(Cl)cc4)cc23)c1F [vemurafenib]
# Method in brief: as §1
# [5] = compound: CCCS(=O)(=O)Nc1ccc(F)c(C(=O)c2c[nH]c3ncc(Cl)cc23)c1F
# Method in brief: as §1
# [6] = compound: CCCc1cc(C)[nH]c(=O)c1CNC(=O)c1cc(-c2ccnc(N3CCN(C)CC3)c2)cc2c1cnn2C(C)C
# Method in brief: as §1
# givinostat = compound: CCN(CC)Cc1ccc2cc(COC(=O)Nc3ccc(C(=O)NO)cc3)ccc2c1 [givinostat]
# Method in brief: as §1
# barasertib = compound: CCN(CCCOc1ccc2c(Nc3cc(CC(=O)Nc4cccc(F)c4)[nH]n3)ncnc2c1)CCOP(=O)(O)O [barasertib]
# Method in brief: as §1
# [7] = compound: CC[C@@H]1C(=O)N(C)c2cnc(Nc3ccc(C(=O)NC4CCN(C)CC4)cc3OC)nc2N1C1CCCC1
# Method in brief: as §1
# volasertib = compound: CC[C@@H]1C(=O)N(C)c2cnc(Nc3ccc(C(=O)N[C@H]4CC[C@H](N5CCN(CC6CC6)CC5)CC4)cc3OC)nc2N1C(C)C [volasertib]
# Method in brief: as §1
# [8] = compound: CC[C@H](C)N1C=C(C2=C(C=C(C=C21)C3=CN=C(C=C3)N4CCNCC4)C(=O)NCC5=C(C=C(NC5=O)C)C)C
# Method in brief: as §1
# epoxomicin = compound: CC[C@H](C)[C@@H](C(=O)N[C@@H]([C@@H](C)O)C(=O)N[C@@H](CC(C)C)C(=O)[C@]1(CO1)C)NC(=O)[C@H]([C@@H](C)CC)N(C)C(=O)C [epoxomicin]
# Method in brief: as §1
# [9] = compound: CCn1c(C(=O)N(C2CC2)C2CC2)cc2c3c(ncn3C)c(Nc3cc(C)n(C)n3)nc21
# Method in brief: as §1
# [10] = compound: CCn1cc(-c2ccnc3[nH]c(-c4cccc(CN(C)C)c4)cc23)c(-c2ccc(NC(=O)N(C)C)cc2)n1
# Method in brief: as §1
# [11] = compound: CN(C)CC(=O)Nc1ccc2[nH]c(=O)c3ccccc3c2c1
# Method in brief: as §1
# rosiglitazone = compound: CN(CCOC1=CC=C(C=C1)C[C@H]2C(=O)NC(=O)S2)C3=CC=CC=N3 (racemic) [rosiglitazone]
# Method in brief: as §1
# [12] = compound: CN1C2=C(C3=C1C(=O)N(N=C3)CC4=CC(=CC=C4)N)SC(=C2)S(=O)C
# Method in brief: as §1
# [13] = compound: CN1CCC(CNc2ccc3ncc(-c4cccc(OC(F)(F)F)c4)n3n2)CC1
# Method in brief: as §1
# UniProt Q96P70, sequence (Q96P70 whole entry, looked up): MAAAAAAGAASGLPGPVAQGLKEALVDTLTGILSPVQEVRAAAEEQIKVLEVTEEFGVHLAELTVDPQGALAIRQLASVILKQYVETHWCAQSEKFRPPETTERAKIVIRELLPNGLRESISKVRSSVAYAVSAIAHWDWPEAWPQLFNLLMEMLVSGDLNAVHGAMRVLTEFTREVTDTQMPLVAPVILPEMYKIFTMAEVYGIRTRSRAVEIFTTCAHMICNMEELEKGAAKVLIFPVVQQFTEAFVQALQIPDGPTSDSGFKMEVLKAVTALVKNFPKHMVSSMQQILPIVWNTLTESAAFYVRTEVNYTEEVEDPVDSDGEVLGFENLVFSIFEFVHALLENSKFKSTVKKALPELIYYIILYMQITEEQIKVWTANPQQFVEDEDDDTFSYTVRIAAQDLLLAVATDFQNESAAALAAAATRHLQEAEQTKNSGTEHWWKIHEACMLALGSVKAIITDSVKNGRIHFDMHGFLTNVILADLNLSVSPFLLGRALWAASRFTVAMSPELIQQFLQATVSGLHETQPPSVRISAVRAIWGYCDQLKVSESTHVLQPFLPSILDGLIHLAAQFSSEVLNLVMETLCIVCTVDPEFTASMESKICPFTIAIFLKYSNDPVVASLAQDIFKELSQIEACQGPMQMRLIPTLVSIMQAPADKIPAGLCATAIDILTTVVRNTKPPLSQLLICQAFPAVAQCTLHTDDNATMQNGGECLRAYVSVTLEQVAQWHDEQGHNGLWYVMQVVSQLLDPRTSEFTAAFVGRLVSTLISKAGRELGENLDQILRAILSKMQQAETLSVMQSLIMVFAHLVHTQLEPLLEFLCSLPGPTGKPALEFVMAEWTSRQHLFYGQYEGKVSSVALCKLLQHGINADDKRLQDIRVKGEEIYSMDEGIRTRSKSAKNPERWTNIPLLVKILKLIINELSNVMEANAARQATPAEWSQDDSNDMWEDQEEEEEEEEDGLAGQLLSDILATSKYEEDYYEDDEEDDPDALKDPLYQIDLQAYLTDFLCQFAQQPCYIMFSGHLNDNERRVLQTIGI
# UniProt Q7L2J0, sequence (Q7L2J0 whole entry, looked up): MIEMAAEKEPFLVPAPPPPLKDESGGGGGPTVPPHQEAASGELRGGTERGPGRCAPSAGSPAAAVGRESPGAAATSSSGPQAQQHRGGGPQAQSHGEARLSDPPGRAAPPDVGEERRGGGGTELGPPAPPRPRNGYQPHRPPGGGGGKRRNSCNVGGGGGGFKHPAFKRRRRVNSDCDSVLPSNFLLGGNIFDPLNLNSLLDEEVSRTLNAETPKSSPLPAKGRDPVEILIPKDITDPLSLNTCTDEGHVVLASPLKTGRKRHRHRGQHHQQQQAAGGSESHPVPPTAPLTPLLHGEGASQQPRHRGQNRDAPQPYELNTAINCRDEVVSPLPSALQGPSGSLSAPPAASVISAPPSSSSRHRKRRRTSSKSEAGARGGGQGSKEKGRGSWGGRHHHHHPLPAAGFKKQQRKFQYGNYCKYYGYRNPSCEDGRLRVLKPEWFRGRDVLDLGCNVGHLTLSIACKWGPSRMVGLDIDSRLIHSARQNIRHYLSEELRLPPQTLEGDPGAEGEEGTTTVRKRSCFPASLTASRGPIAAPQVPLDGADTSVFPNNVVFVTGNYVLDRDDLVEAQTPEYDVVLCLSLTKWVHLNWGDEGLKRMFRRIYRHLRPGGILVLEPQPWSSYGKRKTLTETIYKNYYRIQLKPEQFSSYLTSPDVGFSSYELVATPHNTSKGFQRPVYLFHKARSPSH
# UniProt P13473, sequence (P13473 whole entry, looked up): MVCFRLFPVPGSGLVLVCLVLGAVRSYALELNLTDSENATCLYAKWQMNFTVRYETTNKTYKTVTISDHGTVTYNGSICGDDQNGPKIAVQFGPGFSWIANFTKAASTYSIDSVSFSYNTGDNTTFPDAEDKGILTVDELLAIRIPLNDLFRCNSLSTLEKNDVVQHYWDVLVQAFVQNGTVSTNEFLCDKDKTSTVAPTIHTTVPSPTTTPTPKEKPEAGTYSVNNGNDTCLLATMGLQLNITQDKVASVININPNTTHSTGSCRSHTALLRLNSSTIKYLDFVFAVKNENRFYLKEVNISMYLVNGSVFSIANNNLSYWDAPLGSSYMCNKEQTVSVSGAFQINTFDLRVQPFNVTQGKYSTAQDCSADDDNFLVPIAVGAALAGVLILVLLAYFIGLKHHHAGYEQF
# UniProt Q9UBF1, sequence (Q9UBF1 whole entry, looked up): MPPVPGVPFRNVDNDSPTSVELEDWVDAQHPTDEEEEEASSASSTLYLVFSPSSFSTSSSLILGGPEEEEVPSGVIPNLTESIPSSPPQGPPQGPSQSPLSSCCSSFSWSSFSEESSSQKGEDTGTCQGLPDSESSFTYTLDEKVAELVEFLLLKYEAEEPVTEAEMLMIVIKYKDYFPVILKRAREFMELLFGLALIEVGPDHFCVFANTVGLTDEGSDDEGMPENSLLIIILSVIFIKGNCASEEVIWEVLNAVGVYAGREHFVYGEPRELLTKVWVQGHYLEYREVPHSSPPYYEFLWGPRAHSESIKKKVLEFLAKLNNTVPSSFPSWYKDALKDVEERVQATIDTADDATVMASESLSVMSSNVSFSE
# UniProt Q16539, sequence (Q16539 whole entry, looked up): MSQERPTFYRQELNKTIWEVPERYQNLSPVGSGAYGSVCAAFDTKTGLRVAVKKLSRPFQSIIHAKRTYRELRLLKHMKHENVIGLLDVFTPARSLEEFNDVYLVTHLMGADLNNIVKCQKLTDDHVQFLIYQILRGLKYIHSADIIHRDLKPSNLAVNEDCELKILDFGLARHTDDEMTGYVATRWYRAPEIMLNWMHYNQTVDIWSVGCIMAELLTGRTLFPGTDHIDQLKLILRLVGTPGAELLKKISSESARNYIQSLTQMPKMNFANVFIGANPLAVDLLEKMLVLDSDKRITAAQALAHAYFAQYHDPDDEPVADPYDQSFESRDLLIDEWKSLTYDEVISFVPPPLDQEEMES
# UniProt P45984, sequence (P45984 whole entry, looked up): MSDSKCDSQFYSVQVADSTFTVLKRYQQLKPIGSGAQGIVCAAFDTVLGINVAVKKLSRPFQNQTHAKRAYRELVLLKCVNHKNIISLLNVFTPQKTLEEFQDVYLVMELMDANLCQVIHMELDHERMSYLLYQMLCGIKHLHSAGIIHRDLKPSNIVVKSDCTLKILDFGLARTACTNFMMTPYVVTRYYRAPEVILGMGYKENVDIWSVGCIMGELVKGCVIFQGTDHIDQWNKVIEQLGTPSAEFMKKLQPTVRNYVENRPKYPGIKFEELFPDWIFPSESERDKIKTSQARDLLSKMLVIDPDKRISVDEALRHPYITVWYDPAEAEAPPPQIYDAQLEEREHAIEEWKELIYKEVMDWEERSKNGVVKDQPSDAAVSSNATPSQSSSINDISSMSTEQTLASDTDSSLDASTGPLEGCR
# UniProt Q9NVH2, sequence (Q9NVH2 whole entry, looked up): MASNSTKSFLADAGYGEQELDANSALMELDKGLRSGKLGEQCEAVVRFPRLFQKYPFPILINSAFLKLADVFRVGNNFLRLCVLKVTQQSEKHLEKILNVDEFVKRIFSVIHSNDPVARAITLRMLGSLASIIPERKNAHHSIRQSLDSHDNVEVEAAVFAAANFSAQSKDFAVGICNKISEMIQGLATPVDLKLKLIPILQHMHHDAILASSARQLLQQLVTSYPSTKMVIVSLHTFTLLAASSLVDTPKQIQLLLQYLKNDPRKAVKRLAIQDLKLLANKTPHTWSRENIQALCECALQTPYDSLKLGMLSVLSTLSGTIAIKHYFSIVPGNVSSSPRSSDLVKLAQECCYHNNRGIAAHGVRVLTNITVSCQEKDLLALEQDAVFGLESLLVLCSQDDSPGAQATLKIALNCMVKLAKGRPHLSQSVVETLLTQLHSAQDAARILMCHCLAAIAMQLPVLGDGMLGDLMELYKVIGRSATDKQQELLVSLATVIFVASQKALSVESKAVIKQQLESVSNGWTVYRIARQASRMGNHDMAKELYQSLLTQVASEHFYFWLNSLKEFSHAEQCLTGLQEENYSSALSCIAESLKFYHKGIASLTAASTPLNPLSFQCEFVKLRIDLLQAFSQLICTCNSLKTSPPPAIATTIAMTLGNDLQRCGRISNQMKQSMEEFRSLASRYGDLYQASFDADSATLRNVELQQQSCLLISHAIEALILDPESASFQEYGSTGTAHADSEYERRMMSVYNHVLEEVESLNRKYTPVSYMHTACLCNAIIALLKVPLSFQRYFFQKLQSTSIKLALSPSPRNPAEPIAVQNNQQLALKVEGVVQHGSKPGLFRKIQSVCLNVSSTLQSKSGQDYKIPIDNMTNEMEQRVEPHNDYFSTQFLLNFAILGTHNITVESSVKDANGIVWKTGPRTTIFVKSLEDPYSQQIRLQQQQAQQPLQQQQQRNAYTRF
# UniProt Q9Y383, sequence (Q9Y383 whole entry, looked up): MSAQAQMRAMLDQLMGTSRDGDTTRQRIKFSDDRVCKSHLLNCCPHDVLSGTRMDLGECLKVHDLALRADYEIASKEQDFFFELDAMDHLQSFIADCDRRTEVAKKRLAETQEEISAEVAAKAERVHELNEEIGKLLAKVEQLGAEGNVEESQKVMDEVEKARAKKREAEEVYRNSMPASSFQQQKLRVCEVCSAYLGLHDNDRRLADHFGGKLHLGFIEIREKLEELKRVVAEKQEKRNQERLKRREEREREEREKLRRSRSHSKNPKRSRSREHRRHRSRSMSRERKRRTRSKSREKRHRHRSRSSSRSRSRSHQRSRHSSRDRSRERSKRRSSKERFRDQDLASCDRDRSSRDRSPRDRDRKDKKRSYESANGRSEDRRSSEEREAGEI
# UniProt P22692, sequence (P22692 whole entry, looked up): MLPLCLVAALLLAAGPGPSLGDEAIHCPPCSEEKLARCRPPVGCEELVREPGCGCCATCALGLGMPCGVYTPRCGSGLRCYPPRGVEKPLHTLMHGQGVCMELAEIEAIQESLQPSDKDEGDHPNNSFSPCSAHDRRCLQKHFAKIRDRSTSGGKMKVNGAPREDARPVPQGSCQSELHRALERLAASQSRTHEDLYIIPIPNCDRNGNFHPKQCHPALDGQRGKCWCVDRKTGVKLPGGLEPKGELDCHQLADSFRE
Target,log2 fold change [1],log2 fold change [2],log2 fold change [3],log2 fold change [4],log2 fold change (Nexturastat A),log2 fold change (vemurafenib),log2 fold change [5],log2 fold change [6],log2 fold change (givinostat),log2 fold change (barasertib),log2 fold change [7],log2 fold change (volasertib),log2 fold change [8],log2 fold change (epoxomicin),log2 fold change [9],log2 fold change [10],log2 fold change [11],log2 fold change (rosiglitazone),log2 fold change [12],log2 fold change [13]
IPO9 (UniProt Q96P70),0.029,0.033,0,-0.001,-0.075,0.079,0.075,-0.022,-0.018,0.025,-0.227 (active),-0.611 (active),-0.003,-0.031,0.03,0.034,0.009,0.018,-0.007,-0.077
MAPKAPK5 (UniProt Q8IW41),0.004,-0.02,-0.015,0.013,0.003,0.028,0.11,0.038,0.225,-0.03,0.009,-0.007,-0.023,0.045,-0.092,-0.132,-0.123,-0.046,-0.112,-0.033
MAGEC2 (UniProt Q9UBF1),0.017,0.045,-0.046,0.057,0,0.035,0.04,0.005,-0.013,-0.005,-0.017,-0.146,0.028,-0.062,0.038,-0.048,-0.007,0.011,-0.063,0
MEPCE (UniProt Q7L2J0),0.077,0.025,-0.014,-0.252,-0.057,0.062,0.083,0.05,-0.04,0.025,-0.07,-0.209,0.052,-0.053,0.009,-0.013,0.061,-0.019,0.007,-0.051
IRF3 (UniProt Q14653),0.18,-0.081,0.011,0.077,-0.046,0.074,0.098,0.011,0.031,-0.015,-0.05,-0.1,-0.052,-0.035,-0.02,-0.037,0.018,0.024,-0.024,-0.045
INTS7 (UniProt Q9NVH2),0.134,-0.007,0.088,0.091,-0.001,0.039,0.018,0.027,0.242,0.022,0.035,-0.313,0.1,-0.029,-0.119,-0.1,0.038,0.033,0.069,0.3
IGFBP4 (UniProt P22692),0.044,0.207,0.026,0.003,0.019,0.084,-0.08,-0.193,-0.007,0.013,-0.22,-0.07,-0.092,-0.187,-0.045,0.173,-0.049,0.13,0.023,-0.033
MEAK7 (UniProt Q6P9B6),0.081,0.053,-0.005,0.015,-0.006,0.012,0.067,-0.055,0.085,0.025,-0.084,-0.473 (active),0.039,0.067,-0.025,-0.03,-0.046,0.103,-0.033,-0.097
ILK (UniProt Q13418),-0.179,-0.053,0.025,-0.208,0.135,-0.075,-0.005,-0.031,0.041,0.019,0.033,0.064,0.035,-0.04,-0.037,-0.052,-0.006,0.051,0.125,-0.191
LUC7L2 (UniProt Q9Y383),0.016,-0.011,0.006,0.089,-0.036,0.012,0.047,0.015,-0.01,0,-0.171,-0.345 (active),0.044,-0.017,0.003,-0.003,-0.001,0.011,-0.025,-0.073
MFN2 (UniProt O95140),-0.021,-0.029,0.018,0.009,-0.022,0.019,0.064,-0.004,0.01,0.025,-0.1,-0.23,0.011,0.047,-0.004,0.011,0.009,0.03,-0.011,-0.213
IGF2R (UniProt P11717),-0.039,-0.016,0.037,-0.004,0.014,-0.022,-0.007,-0.036,-0.018,0.002,-1.09 (active),-0.875 (active),-0.033,0.002,0.018,-0.013,-0.023,-0.024,-0.013,-0.607 (active)
MIEF1 (UniProt Q9NQG6),0.054,0.009,0.023,0.13,-0.067,-0.02,0.019,0.008,-0.044,0.015,-0.053,-0.098,0.031,0.073,0.019,0.019,0.054,0.041,-0.018,-0.546 (active)
MAPK14 isoform 2 (UniProt Q16539),1.9 (active),0.649,0.024,0.036,0.064,0.095,0.219,0.026,0.107,-0.005,-0.223,-0.398,-0.019,0.02,0.081,0.001,0.039,0.007,-0.029,0.074
LAMP2 (UniProt P13473),0,0.093,-0.043,0.066,-0.104,0.05,0.048,-0.028,-0.02,0.007,0.018,0.069,-0.023,0.083,-0.009,0.019,0.059,0.007,-0.016,-0.032
MAPK9 (UniProt P45984),0,-0.011,-0.078,0.044,-0.057,-0.005,-0.07,0.034,0.038,-0.022,-0.055,-0.087,0.006,-0.005,-0.004,0.03,0,0.04,-0.038,-0.071
